TDP43 rescue: qHTS of TDP-43 Inhibitors. TDP-43 expressing yeast growth rescue, BacTiter-Glo, 24 h. Potency, µM (top dose mostly 46.1 µM), most hits filed as activators. 410,000 tested, 1.8% active; also: nearly all actives have a fitted effect of over 50% in size
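Luminescence from BacTiter-Glo reports growth of TDP-43-expressing yeast after 24 hr at 30 deg C with compound. Cells were raffinose-pregrown to mid-log, then seeded in galactose medium at OD600=0.02.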
aSyn yeast inh: qHTS of alpha-syn Inhibitors | Yeast expressing alpha-synuclein, growth rescue, BacTiter-Glo, 24 h | Potency, µM (doses to about 46.1 µM), usual class: activators | 370,000 tested, 0.14% active; also: nearly all actives have a fitted effect of over 65% in size
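Screening used galactose-induced yeast with toxic alpha-synuclein levels, exposed to compound for 24 hr at 30 deg C. Cell growth, read with BacTiter-Glo luminescence, gave the measured signal.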
uPA generation: qHTS for Inhibitors of Cell Surface uPA Generation; Potency, µM (titrated, usually from 38.3 µM), most hits filed as inhibitors; AID 540303, 2011; cell surface uPA generation assay, qHTS; 330,000 tested, 0.31% active; active = well fitted inhibition curve with a large enough effect; inconclusive = small, poorly fitted or top-dose-only effect; inactive = no such curve, though single readings can be large or run the other way; tested in mouse RAW 264.7 cells; also: nearly all actives have a fitted effect of over 55% in size
Chronic BCR inh: qHTS Assay to Find Inhibitors of Chronic Active B-Cell Receptor Signaling | ABC-DLBCL IkBa-CBG/CBR reporter, luminescence ratio, 4 h | Potency, µM (series often up to 46.1 µM), usual class: inhibitors | 340,000 tested, 0.05% active | AID 493014, 2011; active = well fitted inhibition curve with a large enough effect in the signal ratio, with a control signal flat, not every such curve was filed as active; inconclusive = small, poorly fitted or top-dose-only effect, or effect the other way, or a change in a side signal; the % refers to the signal ratio
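Concentration-response series (up to 46 uM) were applied to TMD8 dual-reporter cells for 4 h at 37C with doxycycline. Green/red ratio, after filter-overlap correction, defined %Activity; red signal alone was normalised to basal cells and zero luminescence.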
FUS yeast rescue: qHTS for Suppressors of FUS Proteinopathy: Primary screen using FUS-linked yeast assay; S. cerevisiae FUS-expressing, growth rescue, OD600, 24 h; Potency, µM (top dose mostly 76.6 µM), most hits filed as activators; 390,000 tested, 0.24% active; also: nearly all actives have a fitted effect of over 55% in size
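Cultures pregrown in 2.5% raffinose medium are shifted to minimal medium containing 2% galactose to express toxic FUS. Compounds are tested at several concentrations. After 24hr at 30C, growth is quantified at 600 nm absorbance.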
Abeta yeast res: qHTS for compounds that reverse cellular toxicity of Amyloid beta (A-beta) peptide in yeast: Primary Screen; yeast expressing A-beta42, growth rescue, OD600, 48 h; response scale: 0% DMSO, 100% iron-clioquinol control; Potency, µM (doses to about 46.1 µM), hits mostly activators; 410,000 tested, 0.063% active; also: nearly all actives have a fitted effect of over 55% in size
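Growth rescue measured by 600 nm absorbance after 48 h yeast culture at 30 C with compound. Values normalized between DMSO and an equimolar ferric chloride plus clioquinol control.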
Hits are given with their value; i = inactive; ? = inconclusive; nt = no result given; [ ] = another dose, or the depositor's remark. A selection: hits, their analogues and other compounds. The true share with any hit is near 2.3%. Unless noted, calls follow the shape of the dose curve; as a rule, active = well fitted curve in the direction sought with a large enough effect; inconclusive = small, poorly fitted or top-dose-only effect, or another doubt; inactive = no such curve, though single readings can be large; an effect the other way counts as inactive or inconclusive.

SMILES	TDP43 rescue	aSyn yeast inh	uPA generation	Chronic BCR inh	FUS yeast rescue	Abeta yeast res
CC1(Cc2cccc(C(F)(F)F)c2)C(=O)Nc2c(Cl)cccc21 (stereo unspecified)	i	22.4µM	nt	nt	i	i
Cc1ccc(C)c(C(=O)CN2C(=O)NC3(CCCCCCC3)C2=O)c1	i	i	i	i	i	i
COc1cccc(C(=O)NCC2CCCN2S(=O)(=O)c2ccccc2)c1 (stereo unspecified)	i	i	i	i	i	i
Cc1cc(N2CCN(c3ccccc3)CC2)nc(-c2ccccc2O)n1	18µM	i	i	i	i	i
COc1ccc(CC(=O)O/N=C(\N)c2ccc(C)cc2)cc1	7.94µM	i	i	i	i	i
Cc1cccc(NC(=O)CSCC(=O)N(C)Cc2ccc(Cl)c(Cl)c2)c1	25µM	i	?	i	i	i
COc1ccc(C2=C(c3ccc([N+](=O)[O-])cc3)C(=O)OC2)cc1	i	i	i	i	i	i
CC(=O)c1cc(CN2CCN(C3CCN(C(C)C)CC3)C(CCO)C2)cs1 (stereo unspecified)	i	i	i	i	i	i
CC(=O)Nc1ccc(S(=O)(=O)NCCC(=O)Nc2ccc(C)cn2)cc1	i	i	i	i	i	i
CSc1ncccc1C(=O)N1CCN(S(=O)(=O)c2ccc3ccccc3c2)CC1	i	i	i	i	?	i
Cc1noc(-c2ccc(N3CCCCC3)c([N+](=O)[O-])c2)n1	18µM	nt	nt	nt	i	i
COc1ccc(NC(=O)Cc2csc(NC(=O)Nc3ccccc3OC)n2)cc1	i	i	nt	nt	i	i
O=C(c1ccc2ccccc2c1)C1CCCN(C(=O)c2cccnc2)C1 (stereo unspecified)	i	i	i	i	i	i
Cc1ccc(/C(N)=N/OC(=O)N2CCOCC2)cc1	i	i	?	?	i	i
O=C(c1cnn(C(=O)c2ccco2)c1)c1cc(Cl)cc(Cl)c1O	?	i	i	i	nt	i
COc1ccc(CC(=O)Nc2sc3c(c2C(N)=O)CCCC3)cc1	i	i	i	?	i	i
Cc1ccc(OCc2ccc(C(=O)Nc3nccs3)o2)cc1	i	i	i	i	i	i
Cc1cc(Br)cn2c(Cc3ccccc3)c(-c3ccco3)nc12	11µM	i	nt	nt	i	i
CCN(CC(=O)Nc1ccc2c(c1)OCCO2)C(=O)c1cc(Cl)nc2ccccc12	i	i	i	i	i	i
CCS(=O)(=O)n1nc(-c2cccnc2)nc1NCc1ccc(F)cc1	i[1.82 µM]	i	i	i	i	i
Cc1ccc(N(Cc2cccs2)C(=O)c2ccccc2Cl)cc1	i	nt	nt	nt	i	i
O=C(N1CCOCC1)N1CCN(c2nc(-c3ccc(F)cc3)cs2)CC1	i	i	nt	i	i	i
C=CCNC(=S)N1CCC2CC1c1c(Cl)cccc12 (stereo unspecified)	i	i	nt	nt	i	?
Cc1ccc(S(=O)(=O)Nc2ccc(-n3cnnn3)cc2)cc1	i	i	i	i	?	i
Cc1cc2occ(CC(=O)NC3(C)CCS(=O)(=O)C3)c2cc1C (stereo unspecified)	i	i	i	i	i	i
SMILES	TDP43 rescue	aSyn yeast inh	uPA generation	Chronic BCR inh	FUS yeast rescue	Abeta yeast res
COc1ccc2sc(-c3ccc(N(C)C)cc3)c(C#CCCO)c2c1	35.5µM	i	i	?	?	i
Oc1ccccc1Cc1c(O)ccc2ccccc12	16µM	i	i	i	i	i
Cc1cccc(Cn2c(-c3cccs3)nc3ccccc32)c1	i	i	nt	nt	i	i
CNc1cncc(-c2ccc(OC)c(OC)c2)n1	i	7.94µM	nt	nt	i	i
COc1cc(C(O)c2nc(-c3cncnc3)cs2)ccc1F (stereo unspecified)	?	i	nt	nt	i	i
Cc1ccc(Cc2c(-c3ccc(C)cc3)nc3c(C)cc(Br)cn23)cc1	i	i	nt	nt	i	i
COc1cccc(-c2cc3nc(-c4ccccc4)cc(N4CCN(C(=O)c5ccoc5)CC4)n3n2)c1	15.8µM	i	nt	nt	?	i
O=C(N/N=C/c1cc(Cl)ccc1O)c1ccccc1Br	13µM	14µM	4.5µM	?	i	?
CC[C@@H]1C(c2ccccc2)=NN(c2ccc(Br)cc2)[C@H]1C(=O)N1CCOC1=O	?	?	i	i	i	i
COc1ccc(N(C(=O)c2snc(C(N)=O)c2N)C(C(=O)NC2CCCC2)c2ccc3ncccc3c2)cc1 (stereo unspecified)	i	i	i	i	28µM	i
CCOc1ccccc1NC(=S)Nc1ncccc1C	14µM	i	i	i	nt	i
CCCCCCCNC(=O)C1(CC2CC(c3cccc(Br)c3)=NO2)CCN(C(=O)CCCCCBr)CC1 (stereo unspecified)	?	i	?	i	28µM	i
COC(=O)[C@]12CCCCC=C1N(CCC1=CCCCC1)C(=O)[C@H](CC(=O)NCc1ccccc1)C2	35µM	i	nt	nt	i	i
COc1cc(NS(=O)(=O)c2ccc(C)cc2)c2ncccc2c1	11µM	?	i	?	i	i
Cc1cc(C)c(C(=O)C(C)OC(=O)Cc2n[nH]c(=O)c3ccccc23)cc1C (stereo unspecified)	i	i	i	i	i	i
O=C(CCCc1ccccc1)Nc1ccccc1[N+](=O)[O-]	11.2µM	i	i	i	i	i
COc1cc(CN2C(=O)C(CCc3ccccc3)ON=C2c2cnccn2)cc(OC)c1 (stereo unspecified)	35.5µM	i	nt	nt	i	i
COCc1ccc(C(=O)N2CCN(CC(=O)N3CCCC3)CC2)cc1	i	i	i	i	i	i
COc1ccc(C(=O)N/N=C/c2ccc(OC)c(CN3CCc4cc(OC)c(OC)cc4C3C)c2)cc1 (stereo unspecified)	i	i	i	i	i	i
Cc1ccc(NS(=O)(=O)c2ccc(-c3cnc(C4CC4)o3)cc2)c(C)c1	28µM	?	?	?	?	nt
Cc1cccc(-n2c3nc(=O)n(C)c(=O)c-3cc3c(Cl)cccc32)c1C	i	nt	nt	nt	i	i
CCCCCn1c(=O)c2ccccc2n2c(=S)[nH]nc12	11µM	i	i	i	i	i
CC1CCN(c2nc(-c3ccncc3)nc3ccccc23)CC1	13µM	?	i	i	i	i
Cc1ccc(OCC(=O)Nc2ccc(Cl)cc2)c([N+](=O)[O-])n1	13µM	i	i	i	i	i
Cc1ccc2c(c1C)NC(=O)CC2c1ccc(Cl)cc1Cl (stereo unspecified)	35µM	nt	nt	nt	i	i
SMILES	TDP43 rescue	aSyn yeast inh	uPA generation	Chronic BCR inh	FUS yeast rescue	Abeta yeast res
COc1ccc(OC)c(S(=O)(=O)N2CCC(C(=O)NCC3COCCO3)CC2)c1 (stereo unspecified)	nt	nt	nt	nt	i	nt
C#CCOCCOCCOCCNc1nc(N2CCN(C(=O)CCCCCCCCCCNC(=O)[C@H]([C@@H](C)CC)n3cc(CCCCN=C(N)N)nn3)CC2)nc(N2CCN(C(=O)CCCCCCCCCCNC(=O)[C@H](CCCCN)n3cc(C)nn3)CC2)n1	i	i	?	?	11µM	i
Cc1ccc(CN=c2c([N+](=O)[O-])nn(-c3cccc(Cl)c3)n2O)cc1	10µM	i	i	i	i	?
C[C@@H]1COC(=O)[C@H](NC(=O)OCC2c3ccccc3-c3ccccc32)C/C=C\C[C@@H](CC(=O)N(CCO)Cc2ccccc2)C(=O)N1	i	i	i	i	i	i
CS(=O)(=O)c1ccc(S(=O)CC(=O)Oc2ccc(Cl)cc2)c([N+](=O)[O-])c1 (stereo unspecified)	i	i	?	18µM	i	i
O=C1c2ccccc2NC(c2ccccc2)N1Cc1ccccc1 (stereo unspecified)	15.8µM	i	i	nt	i	i

High-throughput results: PubChem, National Center for Advancing Translational Sciences (NCATS)
